Here are results for 40 compounds from PubChem BioAssay (NCI).

About 83,000 compounds went through this panel and 20% of them were active in at least one assay; those are over-represented in the sample as a whole.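 Percent growth is the endpoint: 0 to 100 indicates growth inhibition (40 means 60% inhibition), 0 means no net growth, and negative values indicate cell death.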 A number with no mark means an inactive call. Calls of active or inactive are those of the source.

In this experiment the test system is SNB-19 CNS. Kind of experiment: NCI-60 one-dose screen, 48 h (100 = growth as untreated, 0 = no growth, -100 = all killed). Particulars: 10 µM unless noted. As for the experimental part:
Growth inhibition of the SNB-19 human tumor cell line is measured as a screen for anti-cancer activity. Cells are grown in 96 well plates and exposed to the test compound for 48 hours. Compounds are tested at a single concentration, which is 10^-5 M for most compounds. The reported endpoint is percent growth (GI% or GIPRCNT), where numbers from 0 - 100% represent growth inhibition, and numbers from -100% - 0 represent cell death. For example, a value of 40 represents 60% growth inhibition. A value of 0 means no net growth occurred over the course of the experiment. A value of -40 indicates 40% of cells at the beginning of the experiment died by the end of the experiment. A value of -100 means all cells are dead at the end of the experiment.
NCI-60 Human Tumor Cell Lines Screen was performed using the standard one-dose NCI protocol, which is described in more detail at https://dtp.cancer.gov/discovery_development/nci-60/default.htm.
Compounds with GIPRCNT values below 10 were considered active. Activity score was based on GIPRCNT using the following formula: […]
Score is 0 for GIPRCNT values of 100 or above, 50 for GIPRCNT values of 0, and 100 for GIPRCNT values of -100.
`CCNc1nc(-c2ccc(F)cc2)c(C#N)c(=O)n1C`: the growth was 60.6%.
With `CS(=O)(=O)Cc1cnc(C2OCCO2)s1` the figure was 112%; with `CCn1c2ccc(O)cc2c2c(C)c3c[n+](C(C)C)ccc3c(C)c21`, 7.71% (active).
With `COc1cccc(/C=C2\COc3ccc(O)cc3C2=O)c1` the figure was 65.6%; with `CC1(C)CC[C@]2(C(=O)N3CCOCC3)CC[C@]3(C)C(=CC[C@@H]4[C@@]5(C)C/C(=C/c6ccncc6)C(=O)C(C)(C)[C@@H]5CC[C@]43C)[C@@H]2C1`, 47.5%.
In the case of `O=c1ccc2nc(C(F)(F)F)nn(-c3ccccc3)c-2c1` it was 93.5%; in that of `C=CCn1c(SCC(=O)Nc2ccc(C(=O)/C=C/c3ccc(OC)cc3)cc2)nnc1-c1ccccc1`, 83.9%.
For `COc1cc(C(=O)c2c(N)ncn2-c2ccccc2)cc(OC)c1OC`, the growth was 89.6%.
With `O=C1CCCc2nc3sc4c(=O)n(-c5ccccc5Cl)nnc4c3cc21` the figure was 93%; with `NC(CSC(c1ccccc1)(c1ccccc1)c1ccc2c(c1)OCO2)C(=O)O` (stereo not given), 37.7%; with `COc1cc2nc(Nc3cccc(F)c3)nc(Nc3cc(C)[nH]n3)c2cc1OC`, -89.2% [20 µM] (active).
With `O=C1Nc2ccccc2C2c3cccn3-c3ccccc3N12` (stereo not given) the figure was 88.9%; with `C=C(C)[C@@H]1CC[C@]2(CO)CC[C@]3(C)[C@H](CC[C@@H]4[C@@]5(C)CCC(NCCc6ccc(O)cc6)C(C)(C)[C@@H]5CC[C@]43C)[C@@H]12` (stereo not given in full), -82.1% (active).
With `Cc1cc2oc(=O)cc(CP(=O)(O)O)c2cc1O` the figure was 93.6%.
`Cc1[nH]c(C(=O)Nc2cccc(OC3CCNCC3)c2)c(Cl)c1Cl`: the growth was 74.6%.
Consider `Cc1cc2nc(-c3c(-c4ccc(F)cc4)nc4sccn34)[nH]c2cc1C`, for which the growth is 96.1%.
Take `COc1ccc(-c2oc(=O)ccc2-c2cc(OC)c(OC)c(OC)c2)cc1O`: the growth is 22.9%.
With `COc1ncc2cc1NS(=O)(=O)c1cccc(c1)C(=O)NCC1=CC=C(S1)c1ncnc3c1SC2=C3C` the figure was 11.5%; with `O=C(O)c1cccc(N/C=C/C(=O)c2cc3cc(Br)ccc3oc2=O)c1`, 94%.
In the case of `COc1ccc(C2=Nc3c(N)ncnc3NC(c3cccc(Nc4ccnc5cc(C(F)(F)F)ccc45)c3)C2)cc1` (stereo not given) it was 68.2%; in that of `Cc1cccc(NC(=O)CSc2nc3ccc([N+](=O)[O-])cc3[nH]2)c1`, 80.3%.
In the case of `O=C1NC(=O)c2c1c1c3ccccc3[nH]c1c1oc3ccc(F)cc3c21` it was 89.4%; in that of `Oc1c(I)cc(-c2nc3ccccc3s2)cc1CN(Cc1ccccn1)Cc1ccccn1`, 20.9%; in that of `O=C(CCC(=O)c1nc2ncccc2[nH]1)NN1C(=O)CSC1c1ccc(Cl)cc1` (stereo not given), 94.2%.
Take `O=C1N[C@@H]2[C@@H](O)[C@@H](O)[C@H](O)C[C@H]2c2cc3c(c(O)c21)OCCO3`: the growth is -10.4% (active).
Turning to `CCOC(=O)c1c(-c2ccc(Cl)cc2)c(C#N)c2c(C#N)c(N)nn2c1N`, the growth was 74.7%.
Turning to `O[C@@H](c1cc(C(F)(F)F)nc2c(C(F)(F)F)cccc12)[C@H]1CCCCN1`, the growth is 54.8%.
With `NS(=O)(=O)c1ccc(N/C=C/C(=O)c2cc3ccccc3oc2=O)cc1` the figure was 103%.
With `O=C(/C=C/c1cccc(Cl)c1)c1cccc(OCCCCOc2cccc(C(=O)/C=C/c3cccc(Cl)c3)c2)c1` the figure was 91%.
Consider `CCCCCCCCCCCCCCCCOC(=O)c1c(C)[nH]c(/C=C2\N=C(c3ccc[nH]3)C=C2OC)c1C`, for which the growth was 84.6%.
With `COc1cc(-c2nc(SCCC(C)C)nc(N3CCOCC3)c2C#N)cc(OC)c1OC` the figure was 65.8%; with `Clc1nccc2c(-c3csc(-c4c[nH]c5ccccc45)n3)c[nH]c12`, 71.8%.
With `Cc1c(Cl)cccc1C(=O)Nc1nc2c(s1)CN(C(=O)Nc1cccc(C(F)(F)F)c1)CC2` the figure was 36.7%; with `O=C1/C=C/[C@@H](O)[C@@H]2C[C@@H](O)C[C@H]2/C=C/CCC[C@H](CCOCc2ccccc2)O1`, 33.1%.
With `COc1ccc(-c2ccc(-c3ccc(C(=N)N)cn3)s2)cc1` the figure was 88.6%.
As for `CC[C@H](C)[C@H](NC(=O)[C@H](CCCNC(=N)N)NC(=O)[C@H](Cc1c[nH]c2ccccc12)NC(=O)[C@@H](NC(=O)[C@H](CCCCN)NC(=O)[C@H](CCCCN)NC(=O)[C@@H](NC(=O)[C@@H](NC(=O)[C@@H](NC(=O)[C@H](CCCCN)NC(=O)[C@H](Cc1ccccc1)NC(=O)[C@H](CCCCN)NC(=O)[C@H](CCCCN)NC(=O)[C@H](Cc1ccccc1)NC(=O)[C@@H](NC(=O)[C@@H](N)CCCCN)[C@@H](C)CC)[C@@H](C)O)[C@@H](C)CC)[C@@H](C)CC)C(C)C)C(=O)N[C@@H](Cc1ccccc1)C(=O)NCC(=O)N[C@@H](CCCNC(=N)N)C(=O)N[C@@H](Cc1ccccc1)C(N)=O`, the growth was -35.9% (active).
With `CCOC(=O)C(=Cc1cccc(C#N)c1)C(=O)OCC`, the growth is 85.1%.
With `COc1ccc(/C=C/C(=O)c2cc3c(N)c(C(=O)Nc4ccccc4C)sc3nc2C)cc1` the figure was 6.45% (active).
In the case of `CCC(CC)(N(CC(=O)O)CC(=O)O)C(CC)(CC)N(CC(=O)O)CC(=O)O` it was 107%.
In the case of `C/C(C=O)=C\c1ccc2c(c1)OCO2`, the growth was 111%.
